# Data: PubChem BioAssay AID686970 (National Center for Advancing Translational Sciences (NCATS), 2013)
# Screen size: about 360,000 compounds; about 6,000 (1.7%) were called active. Inconclusive results (about 8%) are left out. What follows is part of a selection rich in actives, with near analogues and random picks from the rest. Unmarked numbers belong to inactive results. The call rests on the fitted dose curve; in most records, active means well fitted cell-killing curve with a large enough effect; inconclusive means small, poorly fitted or top-dose-only effect, or effect the other way; inactive means flat fitted curve, though single readings scatter.
# Test: qHTS for induction of synthetic lethality in tumor cells producing 2HG: qHTS for the HT-1080-NT fibrosarcoma cell line;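 further: NT is the 2HG producing partner of a matched IDH1 knockdown line; nearly all actives have a fitted effect of over 55% in size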;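 on activity, negative = less viability: 0% = DMSO-treated cells and -100% = media-only wells without cells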
# Settings: HT-1080-NT fibrosarcoma viability, CellTiter-Glo ATP luminescence, 48 h; series mostly up to 46.1 µM; activity, negative = less viability: at the top concentration
# How it was run: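 Read-out is CellTiter-Glo luminescence after 10 minutes at room temperature, following 48 hours' compound treatment of HT-1080-NT cells (750 cells/well, RPMI, 5% FBS, 37 degrees C).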
# Potency means the concentration at half of the fitted maximal effect.
SMILES,"activity, negative = less viability [%]",Potency
O=S1(=O)C[C@@H](N2CCN(CCO)CC2)[C@H](COCc2ccccc2)N1,14.5,
O=C(COC(=O)CCc1c[nH]c(=O)[nH]1)Nc1ccccc1Cl,16.6,
CCN(CC(=O)Nc1ccc(NC(C)=O)cc1)C(=O)C1CC(=O)N(c2ccc3c(c2)OCCO3)C1 (configuration not stated),4.08,
Cc1cccc(C)c1NC(=O)C(c1ccc(C(F)(F)F)cc1)n1c(=O)c(-c2ccco2)nc2ccccc21 (configuration not stated),-22.7,
COc1cccc(/C=C2\SC(=S)N(CCCC(=O)N3CCOCC3)C2=O)c1,0.898,
CCC(C)NC(=O)c1ccc(N2CCC3(CC2)OCCO3)c([N+](=O)[O-])c1 (configuration not stated),0.381,
CC(=O)NC(c1cccc(F)c1)c1nc(-c2cccc(F)c2)cs1 (configuration not stated),1.42,
C/C(=N\NC(=O)c1ccoc1C)c1ccccc1O,,3.26 µM (active)
Cc1ccc(S(=O)(=O)N2[C@@H](Cc3ccccc3)CO[C@H]2CC(=O)OCc2ccccc2)cc1,-7.46,
CCS(=O)(=O)Nc1cccc(-c2cc(-c3ccccc3)c3cc(C)ccc3n2)c1,,23.1 µM (active)
CC(=O)C[C@@H]1OC[C@H](CO)N1S(=O)(=O)c1ccc(C)cc1,21.5,
COc1ccccc1Cc1c(-c2ccc(Cl)cc2)nc2ccc(Cl)cn12,-12.4,
COc1ccc(C(=O)OCC(=O)NCCCc2ccccc2)cc1OC,5.07,
CCCCNC(=O)OC1CC2CC1[C@H]1CCCCN1C2=O (some centres not stated),11.3,
CCCCCCCCCCOC(=O)Cn1c(COc2cccc(OC)c2)[n+](C)c2ccccc21,-11.3,
O=C(OCc1ccccc1)N1CCC2CC1c1cc(N3CCN(S(=O)(=O)c4cc(Cl)cc(Cl)c4)CC3)ccc12 (configuration not stated),1,
CCOC(=O)c1cc(-c2sc(NC(=O)c3ccccc3)nc2C)n(Cc2ccccc2)n1,-27.9,
O=C(CC[C@H]1O[C@@H](n2ccc(=O)[nH]c2=O)[C@H](O)[C@@H]1O)N[C@H](Cc1ccccc1)C(=O)NCc1ccco1,16.7,
CCOc1cc(C=NNC(=O)CCCC(=O)NN=Cc2ccc(O)c(OCC)c2)ccc1O,13,

SMILES,"activity, negative = less viability [%]",Potency
COc1ccc(CNC(=O)Cc2ccc(-c3ccccc3)cc2)cc1OC,,14.6 µM (active)
O=C(NC1C2CC3CC(C2)CC1C3)c1ccc(N2CCNCC2)c([N+](=O)[O-])c1 (configuration not stated),20.4,
Cn1c(CC(=O)NNC(=O)c2ccccc2F)nc2ccccc21,0.555,
O=C(CCCOc1ccc(Cl)cc1Cl)NNC(=O)C1CCC1,-13.1,
COc1ccc(CCNC(=O)Cc2ccc(C)cc2)cc1OC,2.44,
CC(=O)OCC(C)n1c(=O)c2ccccc2n1C(C)=O (configuration not stated),3.8,
O=C1Nc2ccccc2NC(c2ccc3c(c2)OCO3)=C1N(Cc1ccc(F)cc1)C(=O)c1ccco1,-27.8,
CCCc1c(C)nc2scc(-c3ccc(Cl)cc3)n2c1=O,-1.68,
COc1ccc(C(=O)N[C@H](C(=O)NCc2ccccc2)C(C)C)cc1,8.29,
COc1ccccc1Cc1c(-c2ccc(Cl)cc2)nc2c3ccccc3ccn12,4.95,
COCC(C)NC(=O)COc1nncc2ccccc12 (configuration not stated),-1.79,
CCc1nc2c(OCc3ccc(Cl)cc3Cl)cccn2c1N(C)C(=O)C(C)C,,16.4 µM (active)
Cc1onc(-c2c(Cl)cccc2Cl)c1C(=O)c1c[nH]c(C(=O)NC2CC2)c1,-5.57,
Cc1cc2nc(-c3ccco3)c(Cc3cccc(F)c3)n2c(C)c1Br,,20.6 µM (active)
Cc1ccc2nc(N(CCN(C)C)C(=O)C3=COCCO3)sc2c1,-10.2,
Cc1cccc(NC(=O)COC(=O)c2ccccc2OCc2cccc(Br)c2)c1,-2.81,
COC(=O)C1(C(=O)OC)C[C@H](c2ccccc2)N(Cc2ccccc2OC)[C@@H]1c1ccccc1,-7.18,
CNC(=O)C[C@H]1C(=O)N(Cc2ccccc2)C[C@@H]1CSC,12,
O=C1C(Cl)=C(Oc2ccccc2)C(=O)c2ccccc21,,4.11 µM (active)

SMILES,"activity, negative = less viability [%]",Potency
COC(=O)c1ccc2nc(-c3cccc(Br)c3)c(Cc3ccc(OC)cc3C)n2c1,-1.34,
CCC(=O)N1Cc2cc(C(=O)NCc3cccc(F)c3)nc(-c3cccc(C4=CCCC4)c3)c2[C@H]1CCO,-25.7,
CCOC(=O)C1(C)CCCN(C(=O)c2ccc(N(C)C)cc2)C1 (configuration not stated),24.7,
N#Cc1c(-c2cccs2)nc(SCC(=O)c2ccc(Br)cc2)[nH]c1=O,-17.9,
Cc1ccc(Cc2c(-c3ccco3)nc3ccc(Cl)cn23)cc1,,23.1 µM (active)
COC(=O)COc1cccc2c(=O)n(CC(=O)NCc3ccccc3)ccc12,,2.59 µM (active)
CN(C)CCCn1c(=O)n(Cc2ccccc2)c(=O)c2c3c(sc21)CCCCC3,,16.4 µM (active)
FC(F)(F)c1ccccc1Cc1c(-c2ccccc2)nc2c3ccccc3ccn12,3.49,
CCOC(=O)[C@]12CCCC=C1N(Cc1ccc3c(c1)OCO3)C(=O)[C@H](CC(=O)N1CCN(C(=O)c3ccco3)CC1)C2,-1.49,
Cc1ccc(NS(=O)(=O)c2ccc(C(C)(C)C)cc2)cn1,1.12,
Cc1ccc(Cn2c(C)c3cnn(CC(=O)NCCN4CCOCC4)c(=O)c3c2C)cc1,9.01,
COc1cc(OC)c(N2CC(C(=O)Nc3cc(Cl)ccc3N3CCOCC3)CC2=O)cc1Cl (configuration not stated),,5.8 µM (active)
O=C(C[C@H]1CC[C@@H](NC(=O)c2ccncc2)[C@@H](CO)O1)NCC1CC1,25.8,
Cc1oc2c(F)c(F)c(F)c(F)c2c1S(=O)(=O)Nc1cccc(C(F)(F)F)c1,,3.26 µM (active)
COc1ccc(NS(=O)(=O)c2ccc(N3CCOCC3)c(NC(=O)/C=C/C(=O)O)c2)cc1,10.2,
CCOC(=O)c1cc(-c2sc(NC(=O)c3ccccc3)nc2C)n(CCO)n1,-10.6,
COc1ccccc1-n1nnnc1SCC(=O)NC(=O)Cc1ccccc1,10.5,
COc1cc2c(cc1OC)CN(C(=O)c1cc(=O)c3ccccc3o1)CC2,,5.8 µM (active)
COc1cccc(NC(=O)C2(C)CCN2C(=O)CCC2CCCC2)c1 (configuration not stated),6.2,
